# Compound activity (PubChem BioAssay)
# Vaccinia Venus: vaccinia inhibition (Venus reporter) | AID 720580 | Potency, µM (doses to about 36.5 µM), without a hit: at the highest dose activity change, negative = inhibition, most hits filed as inhibitors | actives 0.46% (n = 330,000) | Vaccinia virus Venus reporter expression, fluorescence; calls by dose curve; tested in A549 cells; also: potency is read from the fitted curve at half-maximal effect; nearly all actives have a fitted effect of over 30% in size
# LASV entry inh: inhibitors of Lassa virus binding or cell entry; Lassa virus pseudotype entry inhibition, cell reporter; Potency, µM (top dose mostly 37.9 µM), for inactives: at the highest dose activity change, negative = inhibition, hits mostly inhibitors; actives 1.2% (n = 300,000); AID 540256; calls by dose curve; tested in HEK293 cells; also: potency is read from the fitted curve at half-maximal effect; nearly all actives have a fitted effect of over 50% in size
# VACV mCherry inh: vaccinia inhibition (mCherry reporter) | Vaccinia virus mCherry reporter infection, fluorescence | AID 720579 | actives 0.63% (n = 310,000) | Potency, µM (doses to about 36.5 µM), without a hit: at the top dose activity change, negative = inhibition, actives largely listed as inhibitors; calls by dose curve; tested in A549 cells; also: potency is read from the fitted curve at half-maximal effect; nearly all actives have a fitted effect of over 35% in size
# HCV inh: blocks hepatitis C virus; Huh7.5.1 HCVcc-Cre infection, luciferase reporter, 44 h; Potency, µM (top dose mostly 41.8 µM), for the others: at the top dose activity change, negative = inhibition, usual class: inhibitors; actives 3.4% (n = 340,000); AID 651820; active = well fitted inhibition curve with a large enough effect; inconclusive = small, poorly fitted or top-dose-only effect, or another doubt; inactive = no such curve, though single readings can be large or run the other way; also: potency is read from the fitted curve at half-maximal effect
#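 Cells (1,000/well) were plated 4 h before compound, then infected with HCVcc-Cre virus (~0.5 moi). After 44 h further culture, infection was read as luciferase luminescence following a 15 min substrate incubation at room temperature.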
# MARV entry inh: blocks Marburg virus binding to or entry into cells. Marburg virus pseudotyped entry inhibition, cell reporter. Potency, µM (titrated, usually from 37.8 µM), inactives show at the top dose activity change, negative = inhibition, actives largely listed as inhibitors. actives 1.8% (n = 300,000); calls by dose curve; tested in HEK293 cells; also: potency is read from the fitted curve at half-maximal effect
# HCMV antiviral: inhibitors of human cytomegalovirus. AID 1259415. activity change, negative = inhibition, % at 57.5 µM. HFF cells, HCMV-luciferase reporter, 72 h; stronger effect = lower value. actives 4.5% (n = 410,000); in the data active = activity change below about -60%; inconclusive = no clear call, values can overlap the other calls; inactive = above about -39%
#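 Two compound doses tested in HFFs infected with HCMV-luciferase, MOI 1 PFU/cell, 72 h at 37C. Lysate luminescence read with OneGlo; data normalized against buffer-only and 10uM Salinomycin inhibitor controls.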
# The depositor's hits bear a star; i = inactive; ? = inconclusive; . = no result given; [ ] = dose if it differs, or a comment. Compounds with a hit are over-represented: about 7.8% of the library has one in this group of screens. % is scaled to controls: 0 for no effect and ±100 for the full control effect.
SMILES,Vaccinia Venus,LASV entry inh,VACV mCherry inh,HCV inh,MARV entry inh,HCMV antiviral
Cc1c(C(=O)Nc2cccc(-c3nc4ccccc4s3)c2)oc2ccccc12,-13%,?,i,.,25%[46.1 µM],50
COc1ccc(Nc2oc(-c3ccc(Cl)cc3)nc2C#N)cc1,?,-4%,?,?,?,54
COc1cc(C)c(Cl)cc1S(=O)(=O)NCc1ccncc1,.,.,.,-2%,1%,.
COc1ccc(-n2c(C)c(C)c3c(N)ncnc32)cc1,-12%,6%[46.1 µM],-25%,5%,-1%[46.1 µM],-77*
O=[N+]([O-])c1ccc(-c2nc(Cl)c3c(n2)CCCC3)o1,?,.,11µM*,.,.,-69*
O=C(NCC1Cc2cccc(-c3nccs3)c2O1)c1ccnc(Cl)c1 (stereo not given),-25%,.,-10%,.,.,.
COc1cc(CNC(=O)c2ccc3c(c2)N(C)C(=O)C2CCCCN32)cc(OC)c1OC (stereo not given),-1%,?,0%,.,.,-3
Nc1nc(-c2ccccc2)cc(N2CCCCC2)n1,?,?,-23%,-21%,?,-63*
O=C(O)c1cccc(NS(=O)(=O)c2ccc(S(=O)(=O)N3CCOCC3)cc2)c1,.,.,.,10%,.,-76*
O=C(Nc1ccc(-c2csc(Nc3cccc(C(F)(F)F)c3)n2)cc1)c1ccccc1,?,.,?,?,.,-83*
CN(C)Cc1csc(NC(=O)Nc2ccccc2-c2ccccc2)n1,-21%,.,4%,.,.,-10
Cc1cccc(-n2ncc3c(N4CCCCCC4)ncnc32)c1,-1%,-5%[46.1 µM],-13%,.,.,-61*
Cc1ccc(F)cc1NC(=O)N1CCN(c2ccnc3cc(Cl)ccc23)CC1,.,.,.,3.5µM*,.,-69*
CC1=NN(c2ccccc2)C(=O)/C1=C\C=C\c1ccccc1,0%,?,-4%,?,?,-98*
COc1ccc(C(=O)NC2CCCCCC2)cc1S(=O)(=O)N1CCCC1,-13%,20%,-2%,5%,27%[46.1 µM],-63*
Fc1cccc(/C=N/Nc2ccc3ccccc3n2)c1,-13%,?,-9%,-12%,6.3µM*,2
Cc1cccc(Nc2nc(NCc3ccco3)nc(N3CCOCC3)n2)c1,.,?,.,?,2.3µM*,82
CCOc1ccc(CCNC(=O)c2ccc3c(=O)n4c(nc3c2)CCCCC4)cc1,.,.,.,?,.,-8
Cn1cc(CCC(=O)N2CCCC(CCC(=O)NCc3ccccc3F)C2)cn1 (stereo not given),.,.,.,24%,.,-24
Cn1nc(C(=O)NCc2cccc(Cl)c2)c2c1-c1ccccc1SC2,-12%,5%[46.1 µM],-14%,.,-1%[46.1 µM],?
O=C(CCNNC(=O)c1ccncc1)NCc1ccccc1,-10%,?,-13%,14%[8.37 µM],?,-103*
O=C(N[C@@H]1C/C=C\C[C@H](CC(=O)N(CCO)Cc2ccccc2)C(=O)N[C@@H](Cc2ccccc2)COC1=O)OCC1c2ccccc2-c2ccccc21,?,.,?,-18%,.,-69*
O=C(Nc1ccccc1N1CCOCC1)c1ccc(N2CCOCC2)c([N+](=O)[O-])c1,-9%,-21%[46.1 µM],i,-29%,-3%[46.1 µM],0
OC1(c2ccc3c(c2)CN(Cc2ccco2)CCO3)CCN(c2ccccc2F)CC1,-9%,.,-13%,.,.,.
COc1ccc(OC)c(S(=O)(=O)N2CCC(C(=O)Nc3cc(C)ccc3C)CC2)c1,-13%,?,-14%,-15%,?,-93*
COc1ccccc1N(CC(=O)NCc1ccco1)S(C)(=O)=O,5%,1%,-1%,15%,?,1
O=C(NCc1cccc(Cl)c1)C1CCN(c2nn3cc(-c4ccc(F)cc4)nc3s2)CC1,?,24%[46.1 µM],-26%,.,.,16
CC(=O)c1ccc(N2CCN(S(=O)(=O)c3cc(-c4noc(C)n4)ccc3C)CC2)cc1,-17%,8%[46.1 µM],-18%,.,.,5
CN(C1CCCCC1)S(=O)(=O)c1ccc2c(c1)c(=O)c(C(=O)NCCc1ccc(Cl)cc1)cn2C,-12%,4%[46.1 µM],-23%,.,-9%[46.1 µM],32
